The results in this text go back to the antibiotic and cytotoxicity screens of Wong et al. (2023).

Structures are written as SMILES. Hit rate of the full screen: of about 39,000 compounds, about 3,300 (8.5%) were called active. The entries come from a sample that favours actives as a whole.

For this test, the system named is HepG2. The test can be described thus: cytotoxicity call (relative viability < 0.9). The following applies: 10 µM.
Take `C[C@@H]1CN([C@@H](C)CO)C(=O)c2cc(NC(=O)Nc3cccc4ccccc34)ccc2O[C@H]1CN(C)Cc1ccc(Cl)c(Cl)c1`: the cytotoxicity call was “inactive”.
The result for `C[C@@H]1CN([C@@H](C)CO)C(=O)Cc2cc(NC(=O)CCC(F)(F)F)ccc2O[C@@H]1CN(C)S(=O)(=O)c1cccs1` reads “inactive”; that for `C[C@@H]1CN([C@H](C)CO)C(=O)Cc2cc(NC(=O)c3ccncc3)ccc2O[C@@H]1CN(C)Cc1ccc(Oc2ccccc2)cc1`, “inactive”; that for `CO[C@H](CN(C)S(=O)(=O)c1cn(C)cn1)[C@@H](C)CN(C(=O)Nc1ccc(C(F)(F)F)cc1)[C@@H](C)CO`, “inactive”.
The result for `C[C@@H]1CN([C@@H](C)CO)C(=O)c2cc(NC(=O)NC3CCCCC3)ccc2O[C@H]1CN(C)C(=O)Nc1cccc2ccccc12` reads “inactive”; that for `COc1ccc(C(=O)CCC(=O)O)c2ccccc12`, “active”.
Turning to `Cc1noc(C)c1NC(=O)Nc1ccc2c(c1)C(=O)N([C@H](C)CO)C[C@H](C)[C@@H](CN(C)C(=O)Nc1ccccc1)OCCCC[C@H](C)O2`, the cytotoxicity call was “inactive”.
With `COc1cc2c(cc1OC)C1C(=O)c3c(O)cc4c(c3OC1CO2)C=CC(C)(C)O4` (stereo not drawn) [alpha-TOXICAROL (dl) ] the entry was “active”; with `C[C@@H]1CN([C@@H](C)CO)C(=O)c2cc(-c3cccnc3)cnc2O[C@@H]1CN(C)Cc1ccc(Oc2ccccc2)cc1`, “inactive”.
With `COc1ccc(NC(=O)N(C)C[C@@H]2OCCCC[C@@H](C)Oc3ccc(NC(=O)NC(C)C)cc3C(=O)N([C@H](C)CO)C[C@H]2C)cc1`, the cytotoxicity call was “inactive”.
With `COc1cccc(C(=O)Nc2ccc3c(c2)C(=O)N(C)[C@@H]2CC[C@@H](CC(=O)NCC(F)(F)F)O[C@H]2CO3)c1` the entry was “inactive”; with `N#Cc1ccccc1C#CCO`, “inactive”; with `C[C@H](CO)N1C[C@H](C)[C@H](CN(C)Cc2ccc(F)cc2)Oc2cc(C#CC3CC3)ccc2S1(=O)=O`, “inactive”.
Take `Cc1ccc(S(=O)(=O)N(C)C[C@@H]2OCCCC[C@@H](C)Oc3ccc(NC(=O)C4CCCCC4)cc3C(=O)N([C@H](C)CO)C[C@@H]2C)cc1`: the cytotoxicity call is “inactive”.
With `COCC#Cc1ccc2c(c1)O[C@H](CN(C)C(=O)COC)[C@H](C)CN([C@@H](C)CO)S2(=O)=O` the entry was “inactive”; with `C[C@H]1CN([C@@H](C)CO)C(=O)c2cc(NS(=O)(=O)c3ccccc3)ccc2O[C@@H]1CN(C)Cc1ccc(-c2ccccc2)cc1`, “inactive”.
For the compound `Cc1noc(C)c1S(=O)(=O)N(C)C[C@H]1Oc2ccc(NC(=O)Cc3cn(C)c4ccccc34)cc2CC(=O)N([C@@H](C)CO)C[C@H]1C`, the cytotoxicity call was “inactive”.
The result for `C[C@@H]1CN([C@H](C)CO)C(=O)c2cc(NS(=O)(=O)c3cccs3)ccc2O[C@@H](C)CCCCO[C@H]1CN(C)C(=O)NC1CCCCC1` reads “inactive”.
For `Cc1ccc(S(=O)(=O)Nc2ccc3c(c2)C(=O)N([C@H](C)CO)C[C@H](C)[C@@H](CN(C)C(=O)Nc2ccc(F)cc2)OCCCC[C@H](C)O3)cc1`, the cytotoxicity call was “active”.
The result for `CN(C)CC#Cc1ccc([C@@H]2[C@@H](CO)N3C(=O)CN(C(=O)c4cccnc4)C[C@@H]23)cc1` reads “inactive”.
With `C[C@H]1CN([C@@H](C)CO)C(=O)c2cccc(NC(=O)c3ccncc3)c2O[C@@H]1CN(C)S(=O)(=O)c1ccc(F)cc1` the entry was “inactive”.
Turning to `C[C@@H]1CN([C@@H](C)CO)C(=O)c2cc(NS(=O)(=O)c3ccc(F)cc3)ccc2O[C@H]1CN(C)CC1CC1`, the cytotoxicity call was “inactive”.
The result for `O=C(C[C@H]1CC[C@@H]2[C@H](COC[C@H](O)CN2C(=O)c2ccc3c(c2)OCO3)O1)NCCN1CCCCC1` reads “inactive”; that for `COCC#Cc1cnc2c(c1)C(=O)N([C@@H](C)CO)C[C@@H](C)[C@H](CN(C)C(=O)CCN1CCCCC1)O2`, “inactive”.
`Cc1noc(C)c1S(=O)(=O)Nc1ccc2c(c1)C(=O)N([C@@H](C)CO)C[C@@H](C)[C@H](CN(C)C(=O)NC1CCCCC1)O2`: the cytotoxicity call is “inactive”.
On to `C[C@@H]1[C@@H]([Si](C)(C)F)[C@H](CC(=O)N(CCO)Cc2ccccc2)O[C@@]12C(=O)N(c1ccccc1)c1ccccc12`, for which the cytotoxicity call is “active”.
The result for `O=C(C[C@@H]1C[C@@H]2c3cc(NC(=O)Nc4ccc(C(F)(F)F)cc4)ccc3O[C@@H]2[C@@H](CO)O1)NCc1ccc(Cl)cc1` reads “inactive”.
For `N=C(N)SC=CC(=O)O`, the cytotoxicity call was “inactive”.
Take `COc1ccc(NC(=O)N(C)C[C@@H]2Oc3ccc(NS(=O)(=O)c4cn(C)cn4)cc3CC(=O)N([C@H](C)CO)C[C@H]2C)cc1`: the cytotoxicity call was “inactive”.
Turning to `C[C@H](O)C#Cc1ccc2c(c1)O[C@@H](CN(C)C(=O)c1ccncc1)[C@@H](C)CN([C@H](C)CO)S2(=O)=O`, the cytotoxicity call is “inactive”.
Turning to `COc1ccc(C(=O)c2ccccc2)c(O)c1`, the cytotoxicity call is “inactive”.
Take `C[C@@H]1CN([C@H](C)CO)C(=O)c2cc(NC(=O)C3CCCCC3)ccc2O[C@@H]1CN(C)Cc1ccc(Oc2ccccc2)cc1`: the cytotoxicity call was “active”.
The result for `COc1ccc2c3c([nH]c2c1)[C@@H](CO)N(C[C@]13CCN(CC1)Cc1cc(ccc1F)F)C(=O)Nc1ccc(cc1)F` reads “inactive”; that for `O=C(Nc1cccc(C(F)(F)F)c1)c1ccc2ccccc2c1`, “active”; that for `Nc1cncc(Cl)n1`, “inactive”.
Turning to `Cc1ccc(S(=O)(=O)N(C)C[C@@H]2OCCCC[C@@H](C)Oc3ccc(NS(=O)(=O)c4ccc(Cl)cc4)cc3C(=O)N([C@H](C)CO)C[C@H]2C)cc1`, the cytotoxicity call is “inactive”.
Turning to `C[C@H]1CN([C@@H](C)CO)C(=O)c2cc(NC(=O)Cc3cn(C)c4ccccc34)ccc2O[C@H]1CN(C)C(=O)Nc1ccc(C(F)(F)F)cc1`, the cytotoxicity call is “inactive”.
With `N[C@@H](Cn1ccnc1)c1ccccc1` the entry was “inactive”; with `Cc1ccc(S(=O)(=O)N(C)C[C@@H]2OCCCC[C@@H](C)Oc3ccc(NC(=O)Cc4ccccc4)cc3C(=O)N([C@H](C)CO)C[C@@H]2C)cc1`, “inactive”.
With `C[C@H]1CN([C@@H](C)CO)C(=O)c2cc(NC(=O)Nc3cccc4ccccc34)ccc2O[C@H]1CN(C)C(=O)Nc1cccc2ccccc12` the entry was “inactive”.
